{"source": "PubChem BioAssay AID1053188", "about": "(Broad Institute, 2014)", "note": "“And” between values parts separate entries of the source, which are not always exact repeats. Equal entries are not always repeated. In all, about 83,000 compounds went through this assay and about 780 (0.94%) were called active.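 How the source made its calls: active means mean inhibition of at least 50% with a set share of replicates also reaching that level; inconclusive means no clear call, values can overlap the other calls; inactive means the rest.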 The sample as a whole holds a higher share of actives than the screen did. More than one record can exist for a structure, and the calls need not agree."}
{"experiment": "CD40 pathway blockade in BL2 B cells – cell-based, luciferase reporter, single point, primary screen (AID 1053188);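 further: 0% = neutral control wells and 100% = IKK inhibitor VII at 50 µM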", "settings": "BL2 NF-kB luciferase reporter, CD40L-induced, 4 h, stronger effect = higher value; at 10 µM unless noted"}
{"smiles": "COc1ccc(C#Cc2ccc([C@H]3[C@@H](CO)N4CCCCN(S(=O)(=O)c5cn(C)cn5)C[C@H]34)cc2)cc1", "inhibition": "66.3% [at 25 µM] (active)"}
{"smiles": "C/C=C/c1cccc(-c2nc(C(=O)NCCN3CCCC3)cc3c2[C@@H](CCO)N([S@](=O)C(C)(C)C)C3)c1", "inhibition": "-2.95% (inactive)"}
{"smiles": "CC(OC(=O)CNC(=O)c1ccc(Cl)c([N+](=O)[O-])c1)C(=O)NCc1ccco1", "note": "(stereo unspecified)", "inhibition": "21.2% (inactive)"}
{"smiles": "Cc1cccc(-c2ccccc2[C@@H]2[C@H](C#N)N(c3ncc(-c4ccccc4)s3)[C@H]2CO)c1", "inhibition": "-6.41% [at 25 µM] (inactive)"}
{"smiles": "CC(C)(C)NC(=O)NC(=O)COC(=O)Cc1ccc(Cl)cc1Cl", "inhibition": "15.3% (inactive)"}
{"smiles": "C[C@@H]1CC=CC[C@@H](c2ccccc2)NC(=O)[C@H](C)N(C)C(=O)c2ccccc2O1", "note": "(mixture of isomers)", "inhibition": "8.95% [at 25 µM] (inactive)"}
{"smiles": "O=C(C1CCOCC1)N1CC(=O)N2[C@H](CO)[C@@H](c3ccc(C#CC4CCCC4)cc3)[C@H]2C1", "inhibition": "-2.24% (inactive)"}
{"smiles": "N#C[C@@H]1[C@H](c2ccc(C#Cc3cccc(F)c3)cc2)[C@@H](CO)N1C(=O)C1CCCC1", "inhibition": "60.3% (active)"}
{"smiles": "Cn1cnc(S(=O)(=O)N2C[C@@H]3N[C@H](C2)C3c2ccc(/C=C/c3ccccc3)cc2)c1", "note": "(stereo partly specified)", "inhibition": "-5.55% (inactive) and 3.57% (inactive)"}
{"smiles": "CCN1CC(CN(C)Cc2nc(-c3ccc(Cl)cc3)no2)CC1=O", "note": "(stereo unspecified)", "inhibition": "2.41% (inactive)"}
{"smiles": "N#C[C@@H]1N[C@@H](CO)[C@@H]1c1ccc(C#Cc2ccccc2F)cc1", "inhibition": "-72.6% [at 25 µM] (active)"}
{"smiles": "CN(C)CCNC(=O)Nc1cccc(Cl)c1Cl", "inhibition": "7.22% (inactive)"}
{"smiles": "Cc1cc(C)c2nc(N3CCC(C(=O)NCCN4CCOCC4)CC3)sc2c1", "inhibition": "-16.5% (inactive)"}
{"smiles": "CN(c1nc2ccccc2n2c(-c3ccco3)nnc12)S(=O)(=O)c1ccccc1", "inhibition": "1.82% (inactive)"}
{"smiles": "COc1ccc(C(=O)Nc2cc(C)ccc2NC(=O)COc2ccccc2)cc1", "inhibition": "-29.7% (inactive)"}
{"smiles": "O=C(COC(=O)Cc1ccc([N+](=O)[O-])cc1)NC1CCCCCC1", "inhibition": "2.86% (inactive)"}
{"smiles": "COc1ccccc1C(=O)NC(CCSC)C(=O)N1CCN(C(C)=O)CC1", "note": "(stereo unspecified)", "inhibition": "7.42% (inactive)"}
{"smiles": "CC1CCCC(NC(=O)c2cc(S(=O)(=O)N3CCCCC3)ccc2Cl)C1C", "note": "(stereo unspecified)", "inhibition": "6.89% (inactive)"}
{"smiles": "N#C[C@@H]1[C@H](c2ccc(C#Cc3ccccc3F)cc2)[C@H](CO)N1C(=O)C1CCCCC1", "inhibition": "6.32% (inactive)"}
{"smiles": "N#C[C@@H]1[C@@H](c2ccc(C#Cc3cccc(F)c3)cc2)[C@H](CO)N1C(=O)C1CCOCC1", "inhibition": "-15.7% [at 25 µM] (inactive)"}
{"smiles": "COc1ccc(C(=O)Nc2ccccc2C(=O)N/N=C/c2ccccc2OC)cc1", "inhibition": "53.7% (active)"}
{"smiles": "CC(C)NC(=O)N(C)C[C@H]1Oc2ccc(N(C)C)cc2CC(=O)N(C)C[C@@H]1C", "inhibition": "6.49% (inactive)"}
{"smiles": "NC(N)=N/N=C/c1ccc(OCc2ccc(Cl)cc2Cl)cc1", "inhibition": "83.8% (active)"}
{"smiles": "O=C(CSc1nnc(-c2ccc([N+](=O)[O-])cc2)o1)Nc1ccccn1", "inhibition": "-47.6% (inactive)"}
{"smiles": "Cc1ccc(-c2ccccc2[C@H]2[C@@H](C#N)N(c3ncc(-c4ccccc4)s3)[C@@H]2CO)cc1", "inhibition": "50.1% [at 25 µM] (active)"}
{"smiles": "O=C(CSc1ccccc1)Nc1cccc(S(=O)(=O)N2CCCCC2)c1", "inhibition": "-2.87% (inactive)"}
{"smiles": "O=C(Nc1ccc2c(c1)OCCO2)C1CCCC1", "inhibition": "97.3% (active)"}
{"smiles": "CC(C)N(C(=O)CN1CCN(S(=O)(=O)c2ccc(Br)s2)CC1)C(C)C", "inhibition": "3.09% (inactive)"}
{"smiles": "CN(C)CCNC(=O)c1ccc(Cl)c2cc3ccccc3nc12", "inhibition": "80.1% (active)"}
{"smiles": "CCc1ccc(C(=O)C(C)OC(=O)CN2C(=O)NC3(CCCC3)C2=O)cc1", "note": "(stereo unspecified)", "inhibition": "-8.47% (inactive)"}
{"smiles": "CS(=O)(=O)N1[C@@H](C#N)[C@H](c2ccc(C#CC3CCCCC3)cc2)[C@@H]1CO", "inhibition": "-1.7% (inactive)"}
{"smiles": "c1c2c(cc3sc(N4CCCCC4)nc13)OCCO2", "inhibition": "99.7% (active)"}
{"smiles": "COc1ccc(C#Cc2ccc([C@@H]3[C@@H](CO)N4CCCCN(C(=O)c5ccncc5)C[C@@H]34)cc2)cc1", "inhibition": "-18.8% [at 25 µM] (inactive)"}
{"smiles": "Cn1cnc(S(=O)(=O)N2CCCCN3[C@@H](CO)[C@@H](c4ccc(C#CC5CCCC5)cc4)[C@@H]3C2)c1", "inhibition": "2.82% [at 25 µM] (inactive)"}
{"smiles": "Cc1cccc(CN2CCN(Cc3cnn(-c4ccccc4F)c3)CC2CCO)n1", "note": "(stereo unspecified)", "inhibition": "-1.95% (inactive)"}
{"smiles": "COc1ccc2c(c1)c1ncn(Cc3ccccn3)c(=O)c1n2C", "inhibition": "56.2% (active)"}
{"smiles": "O=C(COC(=O)c1ccc(F)cc1)Nc1ccc2c(c1)OCO2", "inhibition": "-50.8% (inactive)"}
{"smiles": "N#C[C@@H]1[C@@H](c2ccc(C#Cc3cccc(F)c3)cc2)[C@@H](CO)N1C(=O)C1CCC1", "inhibition": "-11.1% (inactive)"}
{"smiles": "COCC(=O)N1CC2(CN(S(C)(=O)=O)C2)c2c(n(C)c3cc(OC)ccc23)[C@@H]1CO", "inhibition": "2.58% [at 25 µM] (inactive)"}
{"smiles": "c1ccc(CNCc2ccc(CNCc3ccccc3)cc2)cc1", "inhibition": "-8.05% (inactive)"}
{"smiles": "CCCC#Cc1ccc([C@@H]2[C@@H](C#N)N(C(=O)C3CCCC3)[C@@H]2CO)cc1", "inhibition": "4.81% (inactive)"}
{"smiles": "CC(=O)Oc1ccc(-c2cccc(C(=O)N3CCCCC3)c2)cc1", "inhibition": "-16.5% (inactive)"}
{"smiles": "O=C(Nc1ccc(N2CCOCC2)cc1)c1cccc(S(=O)(=O)N2CCOCC2)c1", "inhibition": "14.5% (inactive)"}
{"smiles": "Cc1ccsc1C(=O)OCC(=O)c1cc(C)n(CC2CCCO2)c1C", "note": "(stereo unspecified)", "inhibition": "94% (active)"}
{"smiles": "O=C1COc2c1ccc(O)c2O", "inhibition": "12.2% (inactive)"}
{"smiles": "NC(=O)COC(=O)c1sc2cc(F)ccc2c1Cl", "inhibition": "-6.93% (inactive)"}
{"smiles": "C[C@H]1CN([C@@H](C)CO)C(=O)c2cc(C#CC3(O)CCCC3)cnc2O[C@@H]1CN(C)C(=O)Cc1ccccc1", "inhibition": "-19.3% [at 25 µM] (inactive)"}
{"smiles": "O=C(NC1CC1)c1ccc(-c2ccccc2)cc1", "inhibition": "-88.4% (inactive)"}
{"smiles": "O=C(COC(=O)c1ccc2c(c1)OCCO2)NCc1ccccc1Cl", "inhibition": "-15% (inactive)"}
{"smiles": "CCOC(=O)c1ccc[n+](CC(=O)Nc2ccccc2OC(F)F)c1", "inhibition": "-5.94% (inactive)"}
{"smiles": "CC(NC(=O)c1ccccc1)C(=O)Nc1ccccc1", "note": "(stereo unspecified)", "inhibition": "3.04% (inactive)"}
{"smiles": "C/C=C/c1ccc(C2[C@H]3CNC[C@@H]2N3Cc2cccc(F)c2)cc1", "note": "(stereo partly specified)", "inhibition": "0.374% (inactive) and -2.51% (inactive)"}
{"smiles": "O=C([C@@H]1[C@@H](CO)[C@@H]2Cn3c(ccc(C4=CCCCC4)c3=O)[C@H]1N2Cc1nccs1)N1CCCCC1", "inhibition": "-4.97% [at 25 µM] (inactive)"}
{"smiles": "Cn1c(N)cc(-c2ccc(F)cc2)c(C#N)c1=O", "inhibition": "4.59% (inactive)"}
{"smiles": "COCCNC(=O)CSc1nc(N)c(NC(=O)c2ccco2)c(=O)[nH]1", "inhibition": "6.02% (inactive)"}
{"smiles": "COc1ccc(NC(=O)c2cc3nc(-c4ccccc4)cc(C)n3n2)cc1OC", "inhibition": "-3.33% (inactive)"}
{"smiles": "Cc1cc(C(=O)COC(=O)CNC(=O)c2ccc(F)cc2)c(C)n1Cc1ccco1", "inhibition": "29.3% (inactive)"}
{"smiles": "CC(C)NC(=O)N1[C@H](C#N)[C@H](c2ccc(C#CC3CCCCC3)cc2)[C@H]1CO", "inhibition": "52.1% (active)"}
{"smiles": "Cn1c(-c2ccco2)nc2cc3ccccc3cc21", "inhibition": "50.6% (active)"}
{"smiles": "CN(CCOc1ccccc1)C(=O)c1cc(-c2ccco2)nc2ccccc12", "inhibition": "9.58% (inactive)"}
{"smiles": "CC(C)N(Cc1nnc(-c2ccc(Cl)cc2)o1)C(=O)C1=COCCO1", "inhibition": "3.68% (inactive)"}
{"smiles": "COc1ccc(C(=O)COC(=O)c2nn(C)c(=O)c3ccccc23)c(OC)c1", "inhibition": "4.47% (inactive)"}
{"smiles": "Fc1ccc(-c2ccc(NCCN3CCOCC3)nn2)cc1", "inhibition": "-11.3% (inactive)"}
{"smiles": "C/C=C/c1ccc(C2[C@H]3CNC[C@@H]2N3CC2CCOCC2)cc1", "note": "(stereo partly specified)", "inhibition": "9.41% (inactive)"}
{"smiles": "O=C(NC(=O)c1ccccc1)NC(=O)c1ccccc1", "inhibition": "-13.8% (inactive)"}
{"smiles": "CCCn1c(N)c(C(=O)CSc2nc3ccccc3c(=O)n2-c2ccc(OC)cc2)c(=O)[nH]c1=O", "inhibition": "-0.2% (inactive)"}
{"smiles": "CC(C)(Oc1ccc(Cl)cc1)C(=O)OCC(=O)NCCc1ccc(S(N)(=O)=O)cc1", "inhibition": "11.6% (inactive)"}
{"smiles": "COc1cc(C(=O)Nc2ncccc2C)ccc1OCC(=O)N1CCOCC1", "inhibition": "6.83% (inactive)"}
{"smiles": "COc1cccc(CNCCc2c[nH]c3ccccc23)c1OCc1ccccc1F", "inhibition": "70.6% (active)"}
{"smiles": "CCC(=O)N1CC2(CCN(Cc3ccc(Cl)cc3)CC2)c2c(n(C)c3cc(OC)ccc23)[C@@H]1CO", "inhibition": "4.53% [at 25 µM] (inactive)"}
{"smiles": "CN(CC(=O)Nc1ccc(OC(F)(F)F)cc1)C(=O)C1CCC1", "inhibition": "-5.45% (inactive)"}
{"smiles": "O=C(Nc1ccccc1)c1nnsc1S(=O)(=O)c1ccc(Cl)cc1", "inhibition": "96.6% (active)"}
{"smiles": "COc1cccc(NC(=O)COC(=O)c2ccc3ccccc3n2)c1", "inhibition": "-7.67% (inactive)"}
{"smiles": "CCNC(=O)C1(C)CCCN1C(=O)c1ccc(N(C)C)cc1", "note": "(stereo unspecified)", "inhibition": "-1.06% (inactive)"}
{"smiles": "Cc1onc(-c2ccccc2)c1-c1nnc(COC(=O)c2ccc(N(C)C)cc2)o1", "inhibition": "27.4% (inactive)"}
{"smiles": "O=C(Nc1cccc(C(F)(F)F)c1)c1cnccn1", "inhibition": "-0.813% (inactive)"}
{"smiles": "C/C=C/c1ccc(C2[C@H]3CNC[C@@H]2N3Cc2cccc(OC)c2)cc1", "note": "(stereo partly specified)", "inhibition": "-2.62% (inactive) and -20.4% (active)"}
{"smiles": "CCOc1cc(C(=O)N(Cc2ccccc2)c2ccc(C)cc2)ccc1OCC(=O)N1CCOCC1", "inhibition": "-0.92% (inactive)"}
{"smiles": "Cc1ccc(NC(=O)c2ccco2)cc1", "inhibition": "-36.5% (inactive)"}
{"smiles": "N#C[C@@H]1N[C@H](CO)[C@@H]1c1ccc(/C=C/c2ccccc2)cc1", "inhibition": "-33.7% [at 25 µM] (inactive)"}
{"smiles": "Cc1cc2ccccc2n1CCC(=O)O", "inhibition": "4.73% (inactive)"}
